Screening results from PubChem.
Shown are actives, neighbours in structure and some others; about 19% of the full set was active somewhere.
HT1080-NT tox: kills 2HG-producing HT-1080-NT fibrosarcoma cells; 360,000 tested, 1.6% active; AID 686970; HT-1080-NT fibrosarcoma viability, CellTiter-Glo ATP luminescence, 48 h; Potency, µM (highest dose often 46.1 µM), usual class: cytotoxic;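 also: NT is the 2HG producing partner of a matched IDH1 knockdown line; nearly all actives have a fitted effect of over 55% in size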
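Luminescent CellTiter-Glo readout after 48 hours of compound exposure at 37 degrees C defined viability of HT-1080-NT cells. Activity was normalized to DMSO wells and cell-free media wells; concentration-response curves were fitted and assigned curve classes.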
IL-1B inflam inh: inflammasome signaling inhibition, IL-1 beta readout. THP-1 LPS/ATP IL-1B secretion, AlphaLISA, 16 h; hits give low values. activity change, % at 57.5 µM. 360,000 tested, 4.7% active. AID 743279; in the data active = activity change below about -50%; inconclusive = mostly about -30% to -49%
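Secreted IL-1B measured by AlphaLISA bead assay after 16 h compound exposure of THP-1 cells; compounds (final up to 57.5 uM) added 1 h before LPS (250 ng/mL) and ATP (1.25 mM) stimulation; lower signal means less secretion.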
uPA generation: blocks generation of uPA at the cell surface; cell surface uPA generation assay, qHTS; Potency, µM (series often up to 38.3 µM), hits mostly inhibitors; 330,000 tested, 0.31% active; AID 540303; active = well fitted inhibition curve with a large enough effect; inconclusive = small, poorly fitted or top-dose-only effect; inactive = no such curve, though single readings can be large or run the other way; tested in mouse RAW 264.7 cells; also: nearly all actives have a fitted effect of over 55% in size
TDP1 cell CPT: DT40-hTDP1 cell growth loss with CPT. chicken DT40 Tdp1-/-;hTDP1 cells + 20 nM CPT, ATP luminescence, 48 h. 420,000 tested, 12% active. Potency, µM (top dose mostly 46.2 µM), usual class: inhibitors; also: nearly all actives have a fitted effect of over 55% in size
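Chicken DT40 Tdp1-/- cells stably complemented with human TDP1 were seeded at 400 cells/well in medium containing 20 nM camptothecin, exposed to pin-transferred compounds, and grown at 37 °C for at least 48 hr. Viability was read as ATP luminescence.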
HT1080 IDH1KD tx: HT-1080 IDH1 knockdown cell toxicity (counter line) | HT-1080 IDH1 knockdown viability, ATP luminescence, 48 h | Potency, µM (titrated, usually from 46.1 µM), usual class: cytotoxic | 360,000 tested, 2% active
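HT-1080-IDH1KD cells (IDH1 knocked down), 750/well in RPMI with 5% FBS, treated with compound 48 h at 37 degrees C. Viability by CellTiter-Glo luminescence, normalised to DMSO and no-cell wells; concentration-response curves classed.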
TDP1 cell noCPT: qHTS for Inhibitors of human tyrosyl-DNA phosphodiesterase 1 (TDP1): qHTS in cells in absence of CPT | DT40 Tdp1-/- hTDP1 cells, no CPT, ATP luminescence, 48 h | Potency, µM (top dose mostly 46.2 µM), usual class: inhibitors | 420,000 tested, 15% active | AID 686978, 2013; also: nearly all actives have a fitted effect of over 55% in size
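Readout: luminescence from CellTiter-Glo after 30 min in the dark at RT. Cells: DT40 Tdp1-/- with stable hTDP1, 400/well. Exposure: compounds alone, ≥48 hr, 37 °C.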
Large screens that a line does not name were inactive. Unless noted, calls follow the shape of the dose curve; as a rule, active = well fitted curve in the direction sought with a large enough effect; inconclusive = small, poorly fitted or top-dose-only effect, or another doubt; inactive = no such curve, though single readings can be large; an effect the other way counts as inactive or inconclusive.

N#Cc1ccc(OCC(=O)NNC(=S)NC(=O)C2CC2)cc1	TDP1 cell CPT inconclusive, TDP1 cell noCPT 21µM
CC(C)[C@@H](C(=O)NC1CCCC1)N1C(=O)N2CCc3c([nH]c4ccccc34)[C@@]2(C)C1=O	TDP1 cell CPT inconclusive, TDP1 cell noCPT inconclusive
COc1cc(OC)cc(C(=O)N[C@H](C(=O)Nc2nc(-c3ccc(OC)c(OC)c3)cs2)C(C)C)c1	HT1080-NT tox inconclusive, TDP1 cell CPT 18µM, TDP1 cell noCPT 13µM
CC(=O)c1cnc2c(-c3ccccc3)c(C)nn2c1C	none
COc1ccc(NC(=O)N2CC3(CCN(C(=O)c4ccc(OC)cc4)CC3)C2)cc1	none (no result: HT1080-NT tox, IL-1B inflam inh, uPA generation, HT1080 IDH1KD tx)
COc1ccc(C(=O)CN2C3=NCCCN3c3ccccc32)cc1OC	TDP1 cell CPT 21µM, TDP1 cell noCPT 16µM
CCc1ccc(NC(=O)C(=O)NCC(c2cccnc2)N2CCN(C)CC2)cc1 (configuration not stated)	TDP1 cell noCPT inconclusive (no result: HT1080-NT tox, IL-1B inflam inh, uPA generation, HT1080 IDH1KD tx)
COCCNC(=O)C1(C)CCN(C(=O)c2ccc3ccccc3n2)C1 (configuration not stated)	none (no result: uPA generation)
CCOC(=O)COn1c(-n2nc(C)cc2C)nc2ccccc2c1=O	TDP1 cell CPT inconclusive, TDP1 cell noCPT 25.9µM
CS(=O)(=O)N1CCc2cc(C(=O)O)ccc21	none
O=C(CCn1c(=O)c2cccn2c2cccnc21)NCc1ccc(Cl)cc1	TDP1 cell noCPT inconclusive (no result: HT1080-NT tox, IL-1B inflam inh, uPA generation, HT1080 IDH1KD tx)
CCOc1ccc(-c2cc(C(=O)O)c3ccccc3n2)c(OCC)c1	HT1080-NT tox 14µM, HT1080 IDH1KD tx 7.1µM (no result: uPA generation)
Cc1nn(CC(=O)Nc2ccccn2)c(C)c1Br	TDP1 cell CPT 8.2µM, TDP1 cell noCPT inconclusive
Cc1c(C)n(C)c2ccc(C(=O)NCCCN3CCCC3)cc12	none
COc1ccc(N2CCN(C(=O)CCc3c(C)nc4c(-c5ccccc5)c(C)nn4c3C)CC2)cc1	TDP1 cell CPT 23µM, TDP1 cell noCPT 18µM (no result: HT1080-NT tox, IL-1B inflam inh, uPA generation, HT1080 IDH1KD tx)
CCOC(=O)C(=CNc1cc(C)nn1-c1ccc(Cl)cc1)C(=O)OCC	TDP1 cell CPT 23µM, TDP1 cell noCPT inconclusive
CC(C)CCNC(=O)C(c1ccc(O)cc1)N(C(=O)C1COc2ccccc2O1)c1cccc(O)c1 (configuration not stated)	IL-1B inflam inh -76, TDP1 cell CPT inconclusive, HT1080 IDH1KD tx inconclusive, TDP1 cell noCPT 21µM
Brc1ccc(-n2cc(-c3ccccc3)c3c(NN4CCOCC4)ncnc32)cc1	TDP1 cell CPT 18.4µM, TDP1 cell noCPT inconclusive
CCc1ccc(S(=O)(=O)c2cn(C)c3ccc(C)cc3c2=O)cc1	none (no result: HT1080-NT tox, IL-1B inflam inh, uPA generation, HT1080 IDH1KD tx)
CCOC(=O)c1c(-c2ccc(OC)c(OC)c2)csc1NC(=O)C1CCCO1 (configuration not stated)	IL-1B inflam inh -67, TDP1 cell CPT inconclusive, TDP1 cell noCPT inconclusive
CSc1ccc(OC2CCCCC2NS(=O)(=O)c2ccc(Cl)cc2)cc1 (configuration not stated)	HT1080-NT tox inconclusive, TDP1 cell CPT 26µM, HT1080 IDH1KD tx inconclusive, TDP1 cell noCPT inconclusive
COc1cc(C#N)ccc1OCC(=O)Nc1cccc(S(=O)(=O)N(C)c2ccccc2)c1	TDP1 cell CPT 11.6µM, TDP1 cell noCPT 18.4µM (no result: uPA generation)
